# Data from the OligoGym collection.
# Target: DEXI
# Experiment: pooled miR-30 sensor sort-seq; sequence = guide strand
# Conditions: shRNA
# Also: reference of the scale not given here.
row,Sequence,sensor-assay potency score (higher = more potent)
1,TTCCTGTAAACATCCATCGCAG,-0.501
2,TAGTACAGGATCAGCACATTGA,-0.394
3,TCAAACAGGAACCTCTCTGTTG,-0.754
4,TAGAGGGCAGCAGCGGCGGCGG,-1.83

# Target: DGKE
# Experiment: as above
# Conditions: shRNA
row,Sequence,sensor-assay potency score (higher = more potent)
1,TTTTGGATGAACATGTATCTAC,-0.088
2,TTGACAGCCACACTGCTGCTTG,0.0149
3,TTTGTTACTTGAACTTTCCATC,-0.49
4,TGAACATGTATCTACTTGCGTG,-0.503
5,TTCTTGAGCATAATCTCCTTGC,-0.369
6,TTGAACTTTCCATCGATCTAGT,0.305
7,TTAATTTGATCTTTCCACCCAC,0.385
8,TTTGACAGTAATCATTTCCTTT,-0.513
9,TTGCACTAAACAATCTTTGGTT,0.42
10,TTTAATTCCATCTGCTTCCATT,-0.836
11,TTACTTGAACTTTCCATCGATC,-0.458
